RORgamma inh = ROR gamma (mouse) transcription inhibition; actives 5.4% (n = 310,000); Potency, µM (series often up to 53.6 µM), for inactives: top-dose activity change, negative = inhibition, hits mostly inhibitors; Drosophila S2 Gal4-RORgamma UAS-luciferase reporter, 20 h; P51450; AID 2551; also: potency is read from the fitted curve at half-maximal effect; nearly all actives have a fitted effect of over 60% in size
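A Gal4/UAS one-hybrid system in insect cells: metallothionein-promoter Gal4–ROR gamma fusion plus Photinus luciferase reporter. Copper sulfate 700 uM final, 20 hr ambient incubation, luminescent detection after 10 min with reagent.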
PKM2 activator = PKM2 (human) enzyme activation | P14618 | purified PKM2, Kinase-Glo ATP luminescence, activation; response scale: 0% is enzyme alone, no compound | Potency, µM (titrated, usually from 57.5 µM), inactives show at the highest dose activation, hits mostly activators | actives 0.34% (n = 260,000) | AID 1631; also: potency is read from the fitted curve at half-maximal effect; nearly all actives have a fitted effect of over 55% in size
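Kinase-Glo luminescence reports ATP generated from ADP (0.1 mM) and PEP (0.5 mM) by purified hPK-M2 after 1 h at room temperature, pH 7.2 imidazole buffer; intermediate enzyme activity allows detecting inhibitors and activators.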
CtBP-E1A blk = CtBP/E1A binding inhibition; AlphaScreen GST-E1A/His-CtBP binding, 1536-well; stronger effect = lower value; activity change, % (concentration not given with the values); actives 0.49% (n = 340,000); AID 651724; in the data active = activity change below about -65%; inconclusive = mostly about -30% to -63%
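GST-E1A and His-tagged CtBP (125 nM each as 5X stock) were preincubated with pin-transferred compound for 2 h at 37 °C in the dark, then glutathione donor and nickel acceptor beads were added for 1 h before AlphaScreen reading.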
Six1-Eya2 inh = inhibitors of human Six1/Eya2 interaction; Q15475+O00167; AlphaScreen GST-Six1/His-Eya2 binding, biochemical; stronger effect = lower value; activity change, % (concentration not given with the values); actives 0.56% (n = 360,000); AID 651725; in the data active = activity change below about -65%; inconclusive = mostly about -30% to -63%
Target sequence (O00167 whole entry, looked up): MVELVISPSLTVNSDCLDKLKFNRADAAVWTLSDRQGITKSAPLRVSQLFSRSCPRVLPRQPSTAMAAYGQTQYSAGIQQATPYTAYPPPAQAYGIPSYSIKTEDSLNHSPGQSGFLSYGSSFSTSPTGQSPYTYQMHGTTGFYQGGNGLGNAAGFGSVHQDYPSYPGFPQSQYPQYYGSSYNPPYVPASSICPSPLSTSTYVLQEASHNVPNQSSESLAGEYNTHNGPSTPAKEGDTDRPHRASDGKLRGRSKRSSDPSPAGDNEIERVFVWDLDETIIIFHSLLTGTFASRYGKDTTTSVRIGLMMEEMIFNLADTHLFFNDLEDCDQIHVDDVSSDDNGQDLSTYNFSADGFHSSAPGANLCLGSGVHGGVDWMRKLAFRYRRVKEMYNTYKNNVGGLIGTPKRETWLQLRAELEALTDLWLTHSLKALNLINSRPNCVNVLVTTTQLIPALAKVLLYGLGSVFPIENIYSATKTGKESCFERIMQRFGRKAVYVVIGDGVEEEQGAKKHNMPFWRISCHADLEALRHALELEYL
Target sequence (Q15475 whole entry, looked up): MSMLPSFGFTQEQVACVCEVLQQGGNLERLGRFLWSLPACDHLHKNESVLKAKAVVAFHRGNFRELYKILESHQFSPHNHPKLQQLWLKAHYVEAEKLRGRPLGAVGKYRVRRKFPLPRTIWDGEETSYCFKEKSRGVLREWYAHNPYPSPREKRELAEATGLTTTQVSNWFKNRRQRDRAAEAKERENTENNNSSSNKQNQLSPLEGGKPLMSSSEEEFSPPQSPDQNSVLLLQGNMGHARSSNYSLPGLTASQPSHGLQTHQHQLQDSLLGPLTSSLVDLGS
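Homogeneous AlphaScreen proximity assay pairing GST-Six1 with His-tagged Eya2 (added as 5X mix: 250 nM and 500 nM) in 50 mM Tris pH 8.0, 300 mM NaCl, 1 mM TCEP. Glutathione donor and nickel acceptor beads; 1 h, 37 °C, dark.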
VP16 counter = Gal4-VP16 reporter inhibition counter-screen. Drosophila S2 Gal4-VP16 UAS-luciferase, luminescence, 20 h. Potency, µM (highest dose often 53.6 µM), for inactives: at the highest dose activity, negative = inhibition, hits mostly inhibitors. actives 3.5% (n = 310,000);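 also: Gal4-VP16 expression switched on by copper sulfate through the metallothionein promoter; potency is read from the fitted curve at half-maximal effect; nearly all actives have a fitted effect of over 50% in size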
The depositor's hits bear a star; ? = inconclusive; . = not tested or not shown; [ ] = remark or other dose. A selection: hits, their analogues and other compounds. The true share with any hit is near 5.6%. Unless noted, calls follow the shape of the dose curve; as a rule, active = well fitted curve in the direction sought with a large enough effect; inconclusive = small, poorly fitted or top-dose-only effect, or another doubt; inactive = no such curve, though single readings can be large; an effect the other way counts as inactive or inconclusive. % is scaled to controls: 0 for no effect and ±100 for the full control effect.

SMILES	RORgamma inh	PKM2 activator	CtBP-E1A blk	Six1-Eya2 inh	VP16 counter
CC1C(=O)NN=C1C(=O)N/N=C\c1ccc(O)cc1O (stereo unspecified)	1.2%[10 µM]	-10.7%	-10.9	-92.1*	-36.0%
O=S(=O)(Cc1noc(-c2ccccc2Cl)n1)c1ccccn1	-14.8%	0.4%	0.0	18.7	-14.2%
COc1ccc(NC(=O)c2ccc3c(=O)n(Cc4ccco4)c(=S)[nH]c3c2)c(OC)c1	?	0.5%	2.2	-10.8	-0.8%
C/C(=N\NC(=O)c1ccc(NS(=O)(=O)c2cccs2)cc1)c1ccccn1	-35.3%	-1.2%	?	?	2.6%
Cc1cc(Cl)ccc1NC(=O)CCC(=O)N/N=C/c1cccnc1	11.9%	-4.3%	-0.2	0.1	-5.6%
COC(=O)c1cn(-c2ccccc2)nc1-c1ccc(OC)cc1	36.4%	-14.5%	.	9.0	-15.9%
C=CCOc1ccc(C2NC(=S)NC(c3ccccc3)=C2C(C)=O)cc1OC (stereo unspecified)	14.1µM*	1.0%	-2.2	2.4	-3.7%
Cc1oc(-c2cccc(Cl)c2)nc1CSCC(=O)O	10µM*	-0.5%	2.2	-2.5	5.01µM*
NC(=S)NN=C1c2ccccc2-c2ccccc21	1.26µM*	.	.	?	3.98µM*
CC(C)(C)C(=O)Nc1cc2nn(-c3ccccc3)nc2cc1Cl	0.631µM*	-7.3%	26.5	55.6	3.55µM*
CC(C)N(Cc1ccccc1)S(=O)(=O)c1ccc2c(c1)NC(=O)CO2	-19.7%	.	-0.3	9.9	14.9%
C[C@@H](O)[C@@H]1C(=O)N2C(C(=O)O)=C([C@H]3CCCO3)S[C@H]12	13.5%	.	.	.	1.8%
O=[N+]([O-])c1ccccc1N/N=C1\CC2CC=CC12 (stereo unspecified)	32.2%	-5.4%	.	?	0.2%
COc1ccc(OC)c(NC(=O)c2nc(S(=O)(=O)Cc3ccccc3)ncc2Cl)c1	5.01µM*	.	2.9	10.9	?
N#Cc1ccc(OCC(=O)N2CCN(S(=O)(=O)c3cccs3)CC2)cc1	12.9%	17.8µM*	4.0	1.9	1.7%
Cc1nc(N2CCC(C)CC2)c2oc3ccccc3c2n1	12.6µM*	-8.8%	4.5	6.8	?
COc1ccc(C)cc1-n1nnnc1SC/C(O)=C(\C#N)c1nc2ccccc2[nH]1	12.6µM*	10.6%	-17.2	-9.2	?
CN(C)S(=O)(=O)Nc1ccc(Cc2ccncc2)cc1	.	.	1.5	2.0	.
O=[N+]([O-])c1cc(-c2ccccc2)cc([N+](=O)[O-])c1O	.	.	-19.2	-12.6	.
COc1cccc(C(=O)c2ccncc2C(=O)O)c1OC	.	.	-1.7	-2.8	.
CC(C)C[C@H](NC(=O)c1[nH]cnc1C(=O)N[C@H](C)c1ccccc1)C(=O)OC(C)(C)C	5.01µM*	1.2%	-2.2	-7.1	5.62µM*
O=C(C1CN(C(=O)c2cc3ccccc3o2)c2ccccc2O1)N1CCCCC1 (stereo unspecified)	.	.	-5.5	-11.3	.
N#Cc1ncc(-c2ccc3c(c2)OCCOCCOCCOCCOCCO3)nc1C#N	11.2µM*	10.7%	2.8	-0.4	4.47µM*
COc1ccc(NC(=S)NCCc2c(C)[nH]c3ccc(OC)cc23)cc1	5.62µM*	-6.6%	-23.9	-21.9	?
COc1ccccc1C(=O)Nc1nc(-c2ccc(S(=O)(=O)N3CCOCC3)cc2)cs1	-22.3%	-4.2%	?	?	3.16µM*
C=CCn1c(C)cc(C(=O)Cn2nc(C(=O)O)c3ccccc3c2=O)c1C	15.8µM*	0.6%	-4.7	-18.8	?
Cc1ccc(C)c(NC(=S)c2nc3ccccc3s2)c1	0.398µM*	-7.6%	?	?	0.708µM*
N#Cc1c(NC(=O)c2ccccc2)sc2c1CCC2	-14.9%	5.4%	-0.9	6.3	0.9%
Cc1csc(NC(=O)CCCSc2nc3ccccc3s2)n1	31.6µM*	-8.3%	-9.4	-6.1	2µM*

Bioassay records from PubChem.
